Measured values taken from publication PMC11006913.
Substitutions are numbered along the chain they refer to.

Experiments:
Assay in all cases: PBM; 200 nM protein, PBS
Conditions in all cases: dsDNA, one strand shown
[1] = target: T1, SIX6 (Homo sapiens, UniProt O95475 114-200, L167I)
T1 sequence: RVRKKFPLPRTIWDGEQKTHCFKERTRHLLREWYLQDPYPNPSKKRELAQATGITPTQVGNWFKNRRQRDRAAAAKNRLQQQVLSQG

[2] = target: T2, SIX6 (Homo sapiens, UniProt O95475 114-200, H141N)
T2 sequence: T1 sequence with H28N, I54L

[3] = target: T3, SIX6 (Homo sapiens, UniProt O95475 114-200, T165G)
T3 sequence: T1 sequence with T52G, I54L

[4] = target: T4, SIX6 (Homo sapiens, UniProt O95475 114-200, T165A)
T4 sequence: T1 sequence with T52A, I54L

[5] = target: T5, SIX6 (Homo sapiens, UniProt O95475 114-200, T165P)
T5 sequence: T1 sequence with T52P, I54L

[6] = target: T6, SIX6 (Homo sapiens, UniProt O95475 114-200, L167M)
T6 sequence: T1 sequence with I54M

[7] = target: T7, SIX6 (Homo sapiens, UniProt O95475 114-200, L143M)
T7 sequence: T1 sequence with L30M, I54L

[8] = target: T8, SIX6 (Homo sapiens, UniProt O95475 114-200, T139Q)
T8 sequence: T1 sequence with T26Q, I54L

[9] = target: T9, SIX6 (Homo sapiens, UniProt O95475 114-200, L167V)
T9 sequence: T1 sequence with I54V

[10] = target: T10, SIX6 (Homo sapiens, UniProt O95475 114-200)
T10 sequence: T1 sequence with I54L

[11] = target: T11, SIX6 (Homo sapiens, UniProt O95475 114-200, T165I)
T11 sequence: T1 sequence with T52I, I54L

[12] = target: T12, SIX6 (Homo sapiens, UniProt O95475 114-200, L143I)
T12 sequence: T1 sequence with L30I, I54L

[13] = target: T13, SIX6 (Homo sapiens, UniProt O95475 114-200, L143V)
T13 sequence: T1 sequence with L30V, I54L

Sequence	binding signal [1]	binding signal [2]	binding signal [3]	binding signal [4]	binding signal [5]	binding signal [6]	binding signal [7]	binding signal [8]	binding signal [9]	binding signal [10]	binding signal [11]	binding signal [12]	binding signal [13]
AGTATCAA	11.1 upbm affinity estimate (log intensity, higher = more binding, comparable within an allelic series)	11.1 upbm affinity estimate (log intensity, higher = more binding, comparable within an allelic series)	11.1 upbm affinity estimate (log intensity, higher = more binding, comparable within an allelic series)	11.1 upbm affinity estimate (log intensity, higher = more binding, comparable within an allelic series)									
GATCCAAA	10.4 upbm affinity estimate (log intensity, higher = more binding, comparable within an allelic series)	10.2 upbm affinity estimate (log intensity, higher = more binding, comparable within an allelic series)	10.2 upbm affinity estimate (log intensity, higher = more binding, comparable within an allelic series)	10.2 upbm affinity estimate (log intensity, higher = more binding, comparable within an allelic series)	9.67 upbm affinity estimate (log intensity, higher = more binding, comparable within an allelic series)	10 upbm affinity estimate (log intensity, higher = more binding, comparable within an allelic series)	10.4 upbm affinity estimate (log intensity, higher = more binding, comparable within an allelic series)	10.5 upbm affinity estimate (log intensity, higher = more binding, comparable within an allelic series)	10.1 upbm affinity estimate (log intensity, higher = more binding, comparable within an allelic series)	10.3 upbm affinity estimate (log intensity, higher = more binding, comparable within an allelic series)	10.2 upbm affinity estimate (log intensity, higher = more binding, comparable within an allelic series)		
ATATCACC	11.2 upbm affinity estimate (log intensity, higher = more binding, comparable within an allelic series)	11.1 upbm affinity estimate (log intensity, higher = more binding, comparable within an allelic series)	11.2 upbm affinity estimate (log intensity, higher = more binding, comparable within an allelic series)	11.1 upbm affinity estimate (log intensity, higher = more binding, comparable within an allelic series)					10.9 upbm affinity estimate (log intensity, higher = more binding, comparable within an allelic series)		10.9 upbm affinity estimate (log intensity, higher = more binding, comparable within an allelic series)		
CGGTGTCA	10.3 upbm affinity estimate (log intensity, higher = more binding, comparable within an allelic series)			11.1 upbm affinity estimate (log intensity, higher = more binding, comparable within an allelic series)	9.3 upbm affinity estimate (log intensity, higher = more binding, comparable within an allelic series)	9.76 upbm affinity estimate (log intensity, higher = more binding, comparable within an allelic series)							
GTATCTTA	10.7 upbm affinity estimate (log intensity, higher = more binding, comparable within an allelic series)	10.7 upbm affinity estimate (log intensity, higher = more binding, comparable within an allelic series)	10.8 upbm affinity estimate (log intensity, higher = more binding, comparable within an allelic series)	10.6 upbm affinity estimate (log intensity, higher = more binding, comparable within an allelic series)	9.9 upbm affinity estimate (log intensity, higher = more binding, comparable within an allelic series)	10.3 upbm affinity estimate (log intensity, higher = more binding, comparable within an allelic series)	10.5 upbm affinity estimate (log intensity, higher = more binding, comparable within an allelic series)	11 upbm affinity estimate (log intensity, higher = more binding, comparable within an allelic series)	10.6 upbm affinity estimate (log intensity, higher = more binding, comparable within an allelic series)	10.5 upbm affinity estimate (log intensity, higher = more binding, comparable within an allelic series)	10.5 upbm affinity estimate (log intensity, higher = more binding, comparable within an allelic series)	10.2 upbm affinity estimate (log intensity, higher = more binding, comparable within an allelic series)	
CTGATATC	11.1 upbm affinity estimate (log intensity, higher = more binding, comparable within an allelic series)	11 upbm affinity estimate (log intensity, higher = more binding, comparable within an allelic series)		11 upbm affinity estimate (log intensity, higher = more binding, comparable within an allelic series)			10.9 upbm affinity estimate (log intensity, higher = more binding, comparable within an allelic series)		10.9 upbm affinity estimate (log intensity, higher = more binding, comparable within an allelic series)		10.9 upbm affinity estimate (log intensity, higher = more binding, comparable within an allelic series)		
ACGGATAG	10.1 upbm affinity estimate (log intensity, higher = more binding, comparable within an allelic series)	10 upbm affinity estimate (log intensity, higher = more binding, comparable within an allelic series)	10 upbm affinity estimate (log intensity, higher = more binding, comparable within an allelic series)		9.43 upbm affinity estimate (log intensity, higher = more binding, comparable within an allelic series)					10.2 upbm affinity estimate (log intensity, higher = more binding, comparable within an allelic series)		9.74 upbm affinity estimate (log intensity, higher = more binding, comparable within an allelic series)	9.74 upbm affinity estimate (log intensity, higher = more binding, comparable within an allelic series)
AAGTATCT	10.5 upbm affinity estimate (log intensity, higher = more binding, comparable within an allelic series)	10.4 upbm affinity estimate (log intensity, higher = more binding, comparable within an allelic series)	10.4 upbm affinity estimate (log intensity, higher = more binding, comparable within an allelic series)	10.4 upbm affinity estimate (log intensity, higher = more binding, comparable within an allelic series)		10.2 upbm affinity estimate (log intensity, higher = more binding, comparable within an allelic series)	10.4 upbm affinity estimate (log intensity, higher = more binding, comparable within an allelic series)	10.6 upbm affinity estimate (log intensity, higher = more binding, comparable within an allelic series)	10.3 upbm affinity estimate (log intensity, higher = more binding, comparable within an allelic series)	10.3 upbm affinity estimate (log intensity, higher = more binding, comparable within an allelic series)	10.3 upbm affinity estimate (log intensity, higher = more binding, comparable within an allelic series)	9.98 upbm affinity estimate (log intensity, higher = more binding, comparable within an allelic series)	
GACGGATA	10.2 upbm affinity estimate (log intensity, higher = more binding, comparable within an allelic series)	10.1 upbm affinity estimate (log intensity, higher = more binding, comparable within an allelic series)			9.43 upbm affinity estimate (log intensity, higher = more binding, comparable within an allelic series)					10.2 upbm affinity estimate (log intensity, higher = more binding, comparable within an allelic series)		9.79 upbm affinity estimate (log intensity, higher = more binding, comparable within an allelic series)	9.77 upbm affinity estimate (log intensity, higher = more binding, comparable within an allelic series)
CTTGATAC	11.2 upbm affinity estimate (log intensity, higher = more binding, comparable within an allelic series)	11.1 upbm affinity estimate (log intensity, higher = more binding, comparable within an allelic series)	11.2 upbm affinity estimate (log intensity, higher = more binding, comparable within an allelic series)	11.1 upbm affinity estimate (log intensity, higher = more binding, comparable within an allelic series)					10.9 upbm affinity estimate (log intensity, higher = more binding, comparable within an allelic series)				
